# KB-V1 cytotox = KB-V1 MDR subline cytotoxicity | KB-V1 MDR cells viability, CellTiter-Glo, 72 h | Potency, µM (series often up to 46.1 µM), actives largely listed as cytotoxic | 3.4% of 400,000 active; also: potency is read from the fitted curve at half-maximal effect; % is scaled to controls: 0 for no effect and ±100 for the full control effect; nearly all actives have a fitted effect of over 60% in size
#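 KB-V1, DMEM (no phenol red) + 10% FBS; cpd pin-transferred, titration series; 72 h, 37 degrees C; CellTiter-Glo, luminescence. Data normalized, curve-fit.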
# Giardia killer = Giardia lamblia killing | 0.15% of 340,000 active | Giardia lamblia trophozoite viability | activity change, % at 7.66 µM, hits read low | AID 540267; in the data active = activity change below about -80%; inconclusive = between about -30% and that limit;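 also: parasites exposed to compound for two days anaerobically before the ATP read; % is scaled to controls: 0 for no effect and ±100 for the full control effect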
#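 Luminescent ATP signal served as the viability read-out, measured 15-30 min after adding ATP detection reagent to trophozoites that had been incubated with compounds for 48 hrs at 37 deg C anaerobically at 100 cells/well.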
# S-ASM inh = inhibitors of human secretory acid sphingomyelinase. P17405. placental ASM, HMU-PC fluorogenic substrate, 60 min. Potency, µM (titrated, usually from 57.5 µM), for the others: at the highest dose activity change, negative = inhibition, most hits filed as inhibitors. 0.006% of 340,000 active. AID 504937; also: potency is read from the fitted curve at half-maximal effect
# Target sequence (P17405 47-631 limits assumed): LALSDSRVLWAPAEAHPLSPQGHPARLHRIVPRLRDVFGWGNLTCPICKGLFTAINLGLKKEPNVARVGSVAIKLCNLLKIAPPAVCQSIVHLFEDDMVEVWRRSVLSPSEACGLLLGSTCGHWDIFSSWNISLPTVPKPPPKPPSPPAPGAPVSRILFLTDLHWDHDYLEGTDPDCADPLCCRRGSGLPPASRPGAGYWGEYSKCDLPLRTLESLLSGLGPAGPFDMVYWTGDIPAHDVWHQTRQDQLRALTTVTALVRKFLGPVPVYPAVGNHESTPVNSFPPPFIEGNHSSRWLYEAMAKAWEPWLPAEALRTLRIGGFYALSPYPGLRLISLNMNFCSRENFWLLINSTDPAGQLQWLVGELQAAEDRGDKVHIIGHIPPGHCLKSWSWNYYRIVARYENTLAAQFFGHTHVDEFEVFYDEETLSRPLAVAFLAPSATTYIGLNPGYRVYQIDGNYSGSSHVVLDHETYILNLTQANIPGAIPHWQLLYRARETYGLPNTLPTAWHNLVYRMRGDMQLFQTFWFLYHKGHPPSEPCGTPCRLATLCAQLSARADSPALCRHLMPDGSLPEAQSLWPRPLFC
#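 qHTS format. ASM enzyme prepared from human placenta hydrolyses the fluorogenic substrate HMU-PC0 (9 uM final) over 60 min at 37 °C after a 10 min compound preincubation.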
# KB-3-1 tox = kills parental KB-3-1 adenocarcinoma cells; KB-3-1 viability, CellTiter-Glo ATP luminescence, 72 h; AID 1347075; 1.4% of 400,000 active; Potency, µM (top dose mostly 46.1 µM), hits mostly cytotoxic; also: potency is read from the fitted curve at half-maximal effect; % is scaled to controls: 0 for no effect and ±100 for the full control effect; nearly all actives have a fitted effect of over 60% in size
#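 Screening of KB-3-1 cells (DMEM, 10% FBS, phenol-red free) ran from lowest to highest compound concentration; after 72 h at 37 °C viability was read luminescently and curves fitted.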
# MCF10A rerep = induces DNA re-replication in MCF 10a normal breast cells | AID 624296 | 2.9% of 350,000 active | MCF 10A DNA re-replication, Hoechst nuclear intensity, 48 h | Potency, µM (highest dose often 46.1 µM), for the others: at the top dose activity, positive = re-replication, hits mostly activators; also: potency is read from the fitted curve at half-maximal effect; % of control where 0% means no effect; nearly all actives have a fitted effect of over 50% in size
# SW480 rereplic = inducers of DNA re-replication in SW480 colon cancer cells; SW480 DNA re-replication, Hoechst DNA content imaging, 48 h; Potency, µM (top dose mostly 46.1 µM), inactives show at the top dose re-replication activation, actives largely listed as activators; 1.8% of 340,000 active; AID 624297; also: potency is read from the fitted curve at half-maximal effect; % of control where 0% means no effect; nearly all actives have a fitted effect of over 55% in size
#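 Compounds, transferred as 23 nL by pin tool, were incubated with cells for 48 hr; DNA content per nucleus was then quantified by Hoechst staining and fluorescence plate imaging.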
# * = called active by the depositor; i = inactive; ? = inconclusive; nt = no result given; [ ] = remark or other dose. Only some compounds are listed: those with a hit (about 6.9% of all), similar ones and a draw of the others. Unless noted, calls follow the shape of the dose curve; as a rule, active = well fitted curve in the direction sought with a large enough effect; inconclusive = small, poorly fitted or top-dose-only effect, or another doubt; inactive = no such curve, though single readings can be large; an effect the other way counts as inactive or inconclusive.
SMILES,KB-V1 cytotox,Giardia killer,S-ASM inh,KB-3-1 tox,MCF10A rerep,SW480 rereplic
COc1cccc(C2CC(=O)Nc3c2c(=O)n(C)c2nc4ccccc4n32)c1OC (centres undefined),i,nt,nt,i,nt,nt
COc1ccc(NC(=S)NNC(=S)Nc2cccc(C(F)(F)F)c2)cc1,i,0.8,-5.2%,i,14.6µM*,-35.5%
N#Cc1nc(-c2cccc3ccccc23)oc1NCCN1CCOCC1,i,-8.3,i,i,16.4µM*,?
CC(C)Oc1ccc(CN2CCC2(C)C(=O)Nc2ccc3c(c2)OCO3)cc1 (centres undefined),18.4µM*,nt,nt,?,nt,nt
COc1ccc(-c2ccc(CCC(=O)O)n2-c2ccccc2OC)cc1,?,-12.7,26.0%,?,14.6µM*,18.4µM*
O=C(N/N=C/c1ccc(OC(F)F)cc1)c1cc[n+]([O-])cc1,i,32.6,-1.4%,?,-0.1%,2.5%
COc1cccc(S(=O)(=O)Nc2cccc(C(=O)N3CCCC3)c2)c1,i,-5.6,2.0%,i,-17.5%,-5.5%
COc1ccccc1NS(=O)(=O)c1cccc(C(=O)N2CCCC2)c1,?,-17.2,7.2%,i,-11.4%,-3.4%
c1c[nH]c(C2CCN(c3ncc(-c4ccc5c(c4)OCCCO5)s3)CC2)n1,i,nt,nt,i,nt,nt
Cc1ccc(C2=NC(c3ccc(F)cc3)=Nc3ccc(C)cc3N2)cc1,i,nt,nt,i,nt,nt
Cc1ccc(OC(F)F)c(NC(=O)Nc2cccc(C(F)(F)F)c2)c1,?,18.3,-8.4%,?,?,11.2µM*
CCN(CC(=O)Nc1ccc2c(c1)OCCO2)S(=O)(=O)c1cccs1,i,0.9,0.8%,i,16.4µM*,-2.4%
Cc1ccccc1Nc1nc(N)nc(CSc2nc3ccccc3c(=O)n2CCCO)n1,i,7.1,-1.1%,i,-4.2%,4.3%
CCN(CC)c1ccccc1/C=C/[n+]1ccc(CCCCI)c2ccccc21,?,nt,nt,3.66µM*,nt,nt
CC(C)c1ccc(CN2CCC2(C)C(=O)Nc2ccc3c(c2)OCO3)cc1 (centres undefined),?,nt,nt,16.4µM*,nt,nt
O=c1c2c3c(sc2ncn1/N=C/c1ccc([N+](=O)[O-])o1)CCCC3,20.6µM*,6.7,-3.7%,20.6µM*,4.11µM*,11.6µM*
N#CCCn1cc(/C=N/O)c(-c2ccc(-c3ccccc3)cc2)n1,i,-3.7,-11.1%,?,13µM*,?
O=C(C[n+]1ccccc1)c1ccc(O)c(O)c1,i,nt,nt,i,nt,nt
Nc1cccc2c1C(=O)N(CCOc1ccccc1F)C2=O,i,-17.8,i,i,18.4µM*,?
CCOc1ccc2nc(N3CCCC(C(=O)NCCc4ccc(OC)cc4OC)C3)sc2c1 (centres undefined),i,nt,nt,i,nt,nt
Cc1ccc(Cn2c(SCc3ccc(C(=O)NC4CCCC4)cc3)nc3ccncc32)cc1,i,nt,nt,23.1µM*,nt,nt
O=c1ncccn1C1OC(CO)C(O)C1O (centres undefined),i,nt,nt,i,nt,nt
O=C(Nc1cc(C(=O)N2CCCC2)ccc1N1CCCC1)c1ccccc1F,3.66µM*,11.1,2.4%,i,-6.3%,-0.5%
COc1ccc2c(CNCc3ccccc3OC)c(C(=O)O)n(Cc3ccc(F)cc3Cl)c2c1,i,nt,nt,i,nt,nt
Cc1ccc(NC(=O)C2CCCN(S(=O)(=O)c3ccc4c(c3)CCCC(=O)N4)C2)cc1Cl (centres undefined),?,nt,nt,i,nt,nt
Cc1nc2cc(OCc3cc(C(=O)NC(C)c4cnn(C)c4)no3)ccc2s1 (centres undefined),10.3µM*,-3.9,-1.5%,i,-9.0%,-11.9%
Cc1ccc(-c2ccc(/C=N/N3C(=O)C4C5C=CC(CC5)C4C3=O)o2)c([N+](=O)[O-])c1 (centres undefined),?,-101.9*,-4.9%,i,?,?
Cc1ccc(S(=O)(=O)c2nc(-c3ccc(F)cc3)oc2SCC(=O)NCC2CCCO2)cc1 (centres undefined),1.84µM*,6.9,-0.5%,i,?,-0.1%
Cn1ncc(Br)c1C(=O)N1CCc2ccccc21,?,-5.7,4.0%,i,3.6%,0.517µM*

# Screening results as filed in PubChem.
